PubChem BioAssay AID651690 (Sanford-Burnham Center for Chemical Genomics, 2012)
Some of the results follow. Active and inactive are the calls of the source. Cut-off read from the data, not from the text of the source: active = inhibition mostly above about 32% (no sharp cut-off); inactive = mostly below about 29%.

biological target: Sentrin-specific protease 1 (Homo sapiens) (UniProt Q9P0U3); assay: human SENP1 catalytic domain inhibitors, confirmation, biochemical, kinetic FRET, single concentration (AID 651690); conditions: recombinant SENP1, CyPet-SUMO1-YPet FRET kinetic cleavage; at 10 µM; stronger effect = higher value;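 note: 0% = DMSO with enzyme and 100% = no enzyme substrate only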
Sequence (Q9P0U3 419-644 limits assumed): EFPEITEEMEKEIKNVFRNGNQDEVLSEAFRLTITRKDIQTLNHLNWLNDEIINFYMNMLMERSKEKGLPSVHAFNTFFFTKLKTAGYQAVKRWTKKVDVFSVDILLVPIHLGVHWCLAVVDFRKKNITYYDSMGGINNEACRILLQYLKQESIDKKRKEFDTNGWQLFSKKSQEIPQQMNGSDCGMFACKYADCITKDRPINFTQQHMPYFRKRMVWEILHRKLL

Structure (SMILES)	inhibition
CCN(CC)S(=O)(=O)c1cc([N+](=O)[O-])ccc1N=Nc1c(O)n(C)c2ccccc12	-1.62% (inactive)
CCCCCn1nnnc1-c1nc2cc3ccccc3cc2[nH]c1=O	56.7% (active)
O=C(CCN1C(=O)/C(=C/c2cccs2)SC1=S)NNC(=O)c1cccc(O)c1	44.5% (active)
CCOC(=O)C1CCN(c2ncnc3c2c(-c2ccccc2)cn3-c2ccc(C)cc2)CC1	10.2% (inactive)
Cc1ccc2c(c1)nnc1nnc(SCC(=O)O)n12	46.3% (active)
O=[N+]([O-])c1ccc(N=NNc2ccc([N+](=O)[O-])cc2)cc1	11.6% (inactive)
